{"source": "PubChem BioAssay AID2241", "about": "(Broad Institute, 2010)", "note": "Screen size: about 21,000 compounds; about 110 (0.52%) were called active. The sample holds actives, similar compounds and a random draw of the others, so the mix is not that of the screen.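 The calls were made as follows: active = most replicate scores above 10, or exactly half above 10 with mean activity above 10; inconclusive = mean activity below 10 while half the replicates exceed 10; inactive = most replicate scores below 10.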", "data": [{"experiment": "caspase activation in A1-primed MEFs – cell-based, CaspaseGlo luminescence, A1 inhibitor project, primary screen (AID 2241);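 also: effector caspase 3 and 7 activity cleaving a DEVD luciferin substrate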", "conditions": "MEF A1-2A-BIM cells, caspase-Glo luminescence, 3 h; hits give high values; percent of clofoctol signal, DMSO as zero; concentration not given here", "values": [{"smiles": "C[C@H](CO)N1C[C@H](C)[C@H](CN(C)S(=O)(=O)c2cccs2)Oc2ccc(NS(=O)(=O)c3ccccc3)cc2C1=O", "caspase activation": "-0.0772% (inactive)"}, {"smiles": "Cc1cc(C)n(CCc2nc3c4ccccc4n(Cc4ccc(Cl)cc4)c(=O)n3n2)n1", "caspase activation": "-0.449% (inactive)"}, {"smiles": "OC(c1nc2ccccc2[nH]1)C(O)C(O)C(O)c1nc2ccccc2[nH]1", "note": "(stereo unspecified)", "caspase activation": "0.0552% (inactive)"}, {"smiles": "C[C@@H]1CN([C@H](C)CO)C(=O)c2cc(N(C)C)ccc2O[C@@H]1CN(C)S(C)(=O)=O", "caspase activation": "1.19% (inactive)"}, {"smiles": "COc1nnc(-c2ccc(C)c(S(=O)(=O)N(C)C)c2)c2ccccc12", "caspase activation": "0.109% (inactive)"}, {"smiles": "CCOC(=O)c1c(C)n(O)c2ccc3nonc3c12", "caspase activation": "-0.716% (inactive)"}, {"smiles": "O=C(NCN1CCCCC1)C12CC3CC(CC(C3)C1)C2", "caspase activation": "0.282% (inactive)"}, {"smiles": "COc1ccc(S(=O)(=O)Nc2ccc3c(c2)C(=O)N([C@H](C)CO)C[C@H](C)[C@H](CN(C)S(=O)(=O)c2ccc(Cl)cc2)O3)cc1", "caspase activation": "0.103% (inactive)"}, {"smiles": "C[C@@H]1CN([C@H](C)CO)C(=O)c2cc(NC(=O)Nc3ccccc3)ccc2O[C@H]1CN(C)S(=O)(=O)c1ccc(F)cc1", "caspase activation": "-0.342% (inactive)"}, {"smiles": "O=S(=O)(NCc1ccc(-c2cccs2)cc1)c1cccs1", "caspase activation": "0.285% (inactive)"}, {"smiles": "COc1ccc(-c2nn(C)c3ccccc23)cc1", "caspase activation": "-6.81% (inactive)"}, {"smiles": "COc1ccc(NC(=O)N(C)C[C@H]2Oc3ccc(NS(=O)(=O)c4ccc(F)cc4)cc3C(=O)N([C@@H](C)CO)C[C@@H]2C)cc1", "caspase activation": "-0.29% (inactive)"}, {"smiles": "Cc1ccc2c(c1)N(CCCC(=O)N1CCCCC1)C(=O)CO2", "caspase activation": "-0.335% (inactive)"}, {"smiles": "O=c1oc2ccccc2cc1-c1ccc(Cl)cc1", "caspase activation": "-4.58% (inactive)"}, {"smiles": "O=C(Sc1ccc(Oc2ccc(SC(=O)c3ccco3)cc2)cc1)c1ccco1", "caspase activation": "1.99% (inactive)"}, {"smiles": "O=C(CC1N=C2c3ccccc3N=C(SCc3ccccc3F)N2C1=O)NC1CCCCC1", "note": "(stereo unspecified)", "caspase activation": "-0.498% (inactive)"}, {"smiles": "CCN1C(=O)c2cccc3c(NC(=S)NC(=O)c4ccccc4)ccc1c23", "caspase activation": "11.5% (active)"}, {"smiles": "C[C@@H]1CN([C@H](C)CO)C(=O)c2cc(NC(=O)NC3CCCCC3)ccc2O[C@H]1CN(C)S(C)(=O)=O", "caspase activation": "0.129% (inactive)"}, {"smiles": "Cc1ccccc1N(C)S(=O)(=O)c1ccc2[nH]cc(C(=O)NCCC(C)C)c(=O)c2c1", "caspase activation": "0.114% (inactive)"}, {"smiles": "COc1ccc(NC(=O)Nc2ccc3c(c2)C(=O)N([C@@H](C)CO)C[C@H](C)[C@@H](CN(C)Cc2ccc4c(c2)OCO4)O3)cc1", "caspase activation": "0.747% (inactive)"}, {"smiles": "C[C@@H]1CN([C@H](C)CO)C(=O)c2cc(NC(=O)Cc3ccccc3)ccc2O[C@H]1CN(C)S(=O)(=O)c1cn(C)cn1", "caspase activation": "0.269% (inactive)"}, {"smiles": "Cc1ccccc1N=C(N)N=C(N)N", "caspase activation": "0.116% (inactive)"}, {"smiles": "CCCCn1c2nc3ccccc3nc2c2c(N)ncnc21", "caspase activation": "-0.174% (inactive)"}, {"smiles": "CNC(=O)CSc1nc2ccccc2[nH]1", "caspase activation": "0.45% (inactive)"}, {"smiles": "C[C@H]1CN([C@@H](C)CO)C(=O)c2cc(NC(=O)Nc3ccccc3)ccc2O[C@H]1CN(C)C(=O)Nc1ccc(F)cc1", "caspase activation": "0.365% (inactive)"}, {"smiles": "Cc1ccc(S(=O)(=O)c2no[n+]([O-])c2S(=O)(=O)c2ccc(C)cc2)cc1", "caspase activation": "-3.56% (inactive)"}, {"smiles": "C[C@@H]1CN([C@H](C)CO)C(=O)c2cc(NC(=O)C3CCCCC3)ccc2O[C@@H]1CN(C)CC1CCCCC1", "caspase activation": "0.287% (inactive)"}, {"smiles": "CCOC(=O)N1CCC(NC(=O)NCc2noc3ccccc23)CC1", "caspase activation": "0.501% (inactive)"}, {"smiles": "CC[C@H]1CN2CCc3cc(OC)c(OC)cc3[C@@H]2C[C@@H]1C[C@H]1NCCc2cc(OC)c(OC)cc21", "caspase activation": "18.2% (active)"}, {"smiles": "OCCN1N=C2c3ccccc3CCC2C1c1ccccc1Cl", "note": "(stereo unspecified)", "caspase activation": "0.231% (inactive)"}, {"smiles": "Cc1nn(C)cc1C(=O)c1ccccc1", "caspase activation": "0.635% (inactive)"}]}]}
